This is a sample that favours compounds with a hit; in the whole collection about 14% have one here.
HSD17B inhib: blocks hydroxysteroid 17-beta dehydrogenase activity; AID 893; Potency, µM (series often up to 57.1 µM), actives largely listed as inhibitors; actives 7.6% (n = 75,000); recombinant HSD17B10, NADH fluorescence kinetic; Q99714;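 note: the protocol describes HADH2 (HSD17B10) and not the HSD17B4 of the title; nearly all actives have a fitted effect of over 70% in size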
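His-tagged E. coli-expressed HADH2 at 20 nM in 100 mM Tris-HCl pH 9.0 with 0.01 % Tween-20, preincubated 15 min with compound at room temperature. Reaction with 1 mM NAD+ and 90 uM beta-hydroxybutyryl coenzyme A; NADH fluorescence (360/450 nm) read kinetically over 4 min, last minus first point.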
A350 fluor: compound fluoresces in the Alexa 350 spectral region; Compound autofluorescence, 340/450 nm, Alexa 350 dye-equivalents; active compounds read high; actives 11% (n = 59,000); max dye-equivalent concentration, M; in the data active = max dye-equivalent concentration above about 10 nM; inconclusive = mostly about 1.1 nM to 9.6 nM
CRE Fsk mod: modulators of forskolin-stimulated CRE signaling in CHO cells; CHO CRE-bla reporter (cAMP response element driving beta-lactamase), forskolin EC10, beta-lactamase ratio; Potency, µM (titrated, usually from 38.2 µM), most hits filed as activators; actives 2.5% (n = 71,000); active = well fitted activation curve with a large enough effect in the signal ratio, with a control signal flat, not every such curve was filed as active; inconclusive = small, poorly fitted or top-dose-only effect, or effect the other way, or a change in a side signal; the % refers to the signal ratio
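Forskolin analogue NKH 477 at EC10 stimulated CRE-driven beta-lactamase in CHO cells alongside compound dilution series. Beta-lactamase was measured with CCF4, excitation 405 nm, emission ratio 460/530 nm.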
HADH2 inhib: blocks human hydroxyacyl-CoA dehydrogenase type II | Q99714 | Potency, µM (top dose mostly 57.1 µM), actives largely listed as inhibitors | actives 3.4% (n = 73,000) | recombinant HADH2, NADH fluorescence, beta-hydroxybutyryl-CoA; note: nearly all actives have a fitted effect of over 60% in size
Target sequence (Q99714 whole entry, looked up, one chain of several): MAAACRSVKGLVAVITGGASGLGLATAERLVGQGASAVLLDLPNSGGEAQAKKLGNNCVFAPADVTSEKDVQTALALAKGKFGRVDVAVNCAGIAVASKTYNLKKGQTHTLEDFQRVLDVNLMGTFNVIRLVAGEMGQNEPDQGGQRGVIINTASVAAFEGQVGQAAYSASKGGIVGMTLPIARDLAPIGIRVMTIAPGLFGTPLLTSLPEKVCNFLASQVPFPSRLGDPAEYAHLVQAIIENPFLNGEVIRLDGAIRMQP
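E. coli-expressed His-tagged HADH2 tested at 20 nM in alkaline Tris buffer (pH 9.0); oxidation of 90 uM beta-hydroxybutyryl-CoA with 1 mM NAD+ tracked fluorimetrically for 4 min.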
4MU fluor: compound fluoresces in the 4-MU spectral region | max dye-equivalent concentration, M | actives 11% (n = 59,000) | compound autofluorescence, 340/450 nm, 4-MU equivalents; active compounds read high | AID 589; in the data active = max dye-equivalent concentration above about 10 nM; inconclusive = mostly about 1.1 nM to 9.6 nM
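Compounds in 100 mM Tris, pH 8.0, sat 15 min at room temperature before fluorescence was read at 340 nm excitation/450 nm emission; a per-plate six-point 4-MU standard curve converted signals to dye-equivalent concentration at each compound concentration.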
AID923: qHTS Assay for Allosteric/Competitive Inhibitors of Caspase-1: Spectroscopic Profiling in AFC Spectral Region; actives 1.1% (n = 75,000); Potency, µM (top dose mostly 57.5 µM), usual class: activators; compound fluorescence, AFC spectral region (405/520 nm)
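Compound autofluorescence profiled at 405 nm ex/520 nm em during kinetic caspase 1 run (50 nM enzyme, 5 uM Ac-WEHD-AFC, HEPES pH 7.5, 10 mM DTT). Titration up to 57 uM; baseline from regression intercept, normalized to AFC standard curve.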
A number is an active result; [ ] = remark or other dose. Unless noted, calls come from the whole dose curve; as a rule, active = well fitted curve in the direction sought with a large enough effect; inconclusive = small, poorly fitted or top-dose-only effect, or another doubt; inactive = no such curve, though single readings can be large; an effect the other way counts as inactive or inconclusive.

For COc1cc(NC(=O)c2ccc(S(=O)(=O)N(C)C)cc2)cc(OC)c1OC the results were HSD17B inhib inactive, CRE Fsk mod inconclusive, HADH2 inhib inactive and AID923 inactive.
Screening Cc1cc(C(=O)OCn2nnc3ccccc3c2=O)c(C)n1-c1ccccc1 returned HSD17B inhib inactive, A350 fluor inactive, CRE Fsk mod 4µM, HADH2 inhib inactive, 4MU fluor inactive and AID923 inactive.
For CN(C)Cc1ccccc1-c1nccc(NCc2cccs2)n1 the results were HSD17B inhib inactive, A350 fluor inactive, CRE Fsk mod inactive, HADH2 inhib inactive, 4MU fluor inactive and AID923 inactive.
`Cc1csc2ncc(C(=O)Nc3ccccc3Cl)c(=O)n12` gave HSD17B inhib 20µM, CRE Fsk mod inactive, HADH2 inhib inactive and AID923 inactive.
`COCc1nc(-c2ccc(-c3ccc(OC)cc3)nc2OC)no1` gave HSD17B inhib 25.1µM, CRE Fsk mod inconclusive, HADH2 inhib inactive and AID923 inactive.
Cn1c(NC(=O)c2cc(-c3ccc4c(c3)OCO4)nc3ccccc23)cc(=O)n(C)c1=O was read as HSD17B inhib inactive, A350 fluor 3.6e-08M, CRE Fsk mod inconclusive, HADH2 inhib inactive, 4MU fluor 3.1e-08M and AID923 inactive.
CC(=O)Nc1cc(OC(C)=O)c2nonc2c1OC(C)=O was read as HSD17B inhib inactive, A350 fluor inactive, CRE Fsk mod inconclusive, HADH2 inhib 15.8µM, 4MU fluor inactive and AID923 inactive.
For Cc1cccc(C)c1OC[C@@H](N)C(C)C the results were HSD17B inhib inactive, A350 fluor inactive, CRE Fsk mod inactive, HADH2 inhib inactive, 4MU fluor inactive and AID923 inactive.
Screening CC(=O)CSc1ncnc2c1oc1ccccc12 returned HSD17B inhib inactive, A350 fluor inconclusive, CRE Fsk mod 4µM, HADH2 inhib inconclusive, 4MU fluor inactive and AID923 inactive.
C=CCn1c(SCc2cc(=O)n3ccsc3n2)nc2scc(C3CC3)c2c1=O was read as HSD17B inhib inactive, A350 fluor inactive, CRE Fsk mod 1.6µM, HADH2 inhib inactive, 4MU fluor inactive and AID923 inactive.
Screening CC1N=C2c3ccccc3N=C(SCc3cc(=O)n4cc(Cl)ccc4n3)N2C1=O (stereo unspecified) returned HSD17B inhib inconclusive, A350 fluor 3.3e-08M, CRE Fsk mod inconclusive, HADH2 inhib inactive, 4MU fluor 3.4e-08M and AID923 inactive.
Screening CCOc1ccc(C(=O)OCn2nnc3ccccc3c2=O)cc1OC returned HSD17B inhib inactive, A350 fluor inactive, CRE Fsk mod inconclusive, HADH2 inhib inactive, 4MU fluor inactive and AID923 inactive.
For COc1ccccc1CNc1ccnc(-c2ccc(N(C)C)cc2)n1 the results were HSD17B inhib 4µM, A350 fluor inconclusive, CRE Fsk mod 13µM, HADH2 inhib inconclusive, 4MU fluor inconclusive and AID923 inactive.
Screening O=C(O)c1ccccc1C(=O)c1cccs1 returned HSD17B inhib inactive, A350 fluor inconclusive, CRE Fsk mod inactive, HADH2 inhib inactive, 4MU fluor inactive and AID923 inactive.
COC(=O)c1ccc(COc2ccc3c(C)c(C)c(=O)oc3c2C)o1 was read as HSD17B inhib 10µM, CRE Fsk mod inconclusive, HADH2 inhib inactive[11.4 µM] and AID923 inactive.
CCOc1ccc(-n2cnnn2)cc1S(=O)(=O)Nc1c(C)cccc1C was read as HSD17B inhib inactive, A350 fluor inactive, CRE Fsk mod inactive, HADH2 inhib inactive, 4MU fluor inactive and AID923 inactive.
For O=C(CSc1ncnc2c1oc1ccccc12)Nc1cccc(Cl)c1 the results were HSD17B inhib inactive, A350 fluor inactive, CRE Fsk mod inconclusive, HADH2 inhib inactive, 4MU fluor inactive and AID923 inactive.
For CC1CCC2C(=O)OC(CN3C(=O)c4ccccc4C3=O)CN2C1c1ccc(Br)cc1 (stereo unspecified) the results were HSD17B inhib inactive[11.4 µM], HADH2 inhib inactive[11.4 µM] and AID923 inactive[11.5 µM].
O=C(O)C1C2C=CC3(CN(C/C=C/c4ccccc4)C(=O)C13)O2 (stereo unspecified) was read as HSD17B inhib 25µM, CRE Fsk mod inconclusive, HADH2 inhib inactive[11.4 µM] and AID923 inactive.
`CCOC(=O)Cc1csc(NC(=O)CS(=O)(=O)Cc2ccccc2)n1` gave HSD17B inhib 13µM, A350 fluor 1.1e-08M, CRE Fsk mod inconclusive, HADH2 inhib 16µM, 4MU fluor 1.1e-08M and AID923 inactive.
For Nc1nc2[nH]c(=O)[nH]c2c(=O)[nH]1 the results were HSD17B inhib inactive and AID923 inactive.
For CCOC(=O)c1sc(=S)n(C)c1N the results were HSD17B inhib inactive, A350 fluor inactive, CRE Fsk mod inconclusive, HADH2 inhib inactive, 4MU fluor inactive and AID923 inactive.
`CCN(CC)C(=O)c1sc2nc(-c3ccncc3)[nH]c(=O)c2c1C` gave HSD17B inhib 25µM, A350 fluor 8.4e-08M, CRE Fsk mod inconclusive, HADH2 inhib inconclusive, 4MU fluor 8.7e-08M and AID923 inactive.
For N#Cc1cccc(NC(=O)N2CC[C@@]3(CCCN(S(=O)(=O)c4ccccc4)C3)C2)c1 the results were HSD17B inhib inactive, A350 fluor inactive, CRE Fsk mod inactive, HADH2 inhib inactive, 4MU fluor inactive and AID923 inactive.
CO[C@H]1COC(=O)C/C=C\[C@H](C)[C@@H](NS(=O)(=O)c2ccc(C)cc2)COC(=O)CCC[C@@H]1C was read as HSD17B inhib inactive[11.4 µM], HADH2 inhib inactive[11.4 µM] and AID923 inactive[11.5 µM].
For NCS(=O)(=O)O the results were HSD17B inhib inactive[11.4 µM], A350 fluor inconclusive, CRE Fsk mod inactive[7.6 µM], HADH2 inhib inactive[11.4 µM], 4MU fluor inconclusive and AID923 inactive[11.5 µM].
For NCCSCCC(=O)O the results were HSD17B inhib inactive[11.4 µM], A350 fluor inactive, CRE Fsk mod inactive[7.6 µM], HADH2 inhib inactive[11.4 µM], 4MU fluor inactive and AID923 inactive[11.5 µM].
`C[C@@]1(O)CCOC(=O)C1` gave HSD17B inhib inactive, A350 fluor inactive, CRE Fsk mod inactive, HADH2 inhib inactive, 4MU fluor inactive and AID923 inactive.
For O=c1c2ccccc2c(C=Nc2ccc(Cl)cn2)c(O)n1-c1cc(Cl)ccc1N1CCOCC1 the results were HSD17B inhib inactive, A350 fluor 1.6e-08M, CRE Fsk mod inactive, HADH2 inhib inactive, 4MU fluor 1.4e-08M and AID923 inactive.
Screening Cc1nc2sc(C)c(C)c2c(=O)[nH]1 returned HSD17B inhib inactive, A350 fluor inactive, CRE Fsk mod inconclusive, HADH2 inhib inactive, 4MU fluor inactive and AID923 inactive.
Screening Cc1cc(C(=O)CSc2nnc(N)s2)c(C)n1CCc1ccc(Cl)cc1 returned HSD17B inhib 12.6µM, A350 fluor inconclusive, CRE Fsk mod inactive, HADH2 inhib inactive, 4MU fluor inconclusive and AID923 inactive.
Screening COc1cccc([C@@H]2Oc3ccc(OC)cc3/C(=N/OC[C@@H](O)COCc3ccco3)[C@@H]2O)c1 returned HSD17B inhib inactive[11.4 µM], HADH2 inhib inactive[11.4 µM] and AID923 inactive[11.5 µM].
`COc1ccc(C(CNC(=O)c2cccc(N(C)C)c2)N2CCCC2)cc1` (stereo unspecified) gave HSD17B inhib inactive, A350 fluor inconclusive, CRE Fsk mod inactive, HADH2 inhib inactive, 4MU fluor inconclusive and AID923 inactive.

Compound activity as filed in PubChem.
